# From ChEMBL document CHEMBL4513216, “Probing the Open Global Health Chemical Diversity Library for Multistage-Active Starting Points for Next-Generation Antimalarials” (ACS Infect Dis, 2020)
# In all, about 69,000 compounds went through this assay and about 8,600 (12%) showed an effect of 50% or more. This is one part of a sample in which strong results are shown more often than they occur.
# Tested on: Plasmodium berghei
# Assay: Screen against P. berghei liver stage (PbLuc), transformed with Luciferase, at 10uM
# Type: functional, HepG2
# Details: tested at 10 uM
row,Structure (SMILES),INHIBITION [%]
1,COCC(=O)NCCSCCOc1cccc(Br)c1,18
2,O=C1OCCN1CC(=O)N1C[C@@H]2CC[C@H]1CN(C(=O)c1ccccc1)C2,-12.6
3,CC(C)CC1SCC(=O)Nc2c1cnn2-c1ccc(F)cc1 (stereo unspecified),28.4
4,CN(C(=O)CN1CCOC(Cn2cccn2)C1)c1nccs1 (stereo unspecified),52.1
5,O=C1COc2ccc(Br)cc2CN1CC1CC1,0.0996
6,CC(N)C(=O)N1CCC(Oc2cccc(C(F)(F)F)c2)CC1 (stereo unspecified),26.6
7,Cc1cc2c(cc1CNC(Cc1cccs1)c1nccs1)OCO2 (stereo unspecified),28.375
8,CN1CC2(CCCN(Cc3ccccc3OCC(=O)O)C2)OC1=O (stereo unspecified),1.37
9,c1ccc(Cc2nc(CNC3CCC4(CCNCC4)CC3)no2)cc1,53.7
10,Cn1cc(NC(=O)Cc2cccs2)c(=O)n(C)c1=O,-7.16
11,CC(C)CNC(=O)N1CC[C@@H]2CN(Cc3cccnc3)S(=O)(=O)[C@@H]2CC1,32.1
12,COCCNC(=O)[C@@H]1C[C@H]2[C@H](CCN2c2cc(OC)ncn2)O1,7.53
13,CCn1cc(NC(=O)CN2CCC(Oc3ccccc3C)CC2)c(C)n1,-0.275
14,COc1ccccc1-c1nccnc1C1CCN(C(C)=O)CC1,10
15,Cc1nc(C2CCCNC2)cc(N(Cc2c(C)nn(C)c2C)C2CC2)n1 (stereo unspecified),-21.5
16,c1ccc(C(CC2CN(Cc3ncc[nH]3)CCO2)c2ccccc2)cc1 (stereo unspecified),43.9
17,CC(=O)Nc1ccc(CNC(=O)CNCc2snnc2C)cc1,52.2
18,O=C(c1cn[nH]c1)N1CCC2(CCCN(Cc3ccc(F)c(F)c3)C2)C1 (stereo unspecified),25.8
19,Cc1cc(CN2C[C@@H]3COC[C@]3(CNC(=O)N(C)C)C2)no1,45.1
20,O=C(c1ccco1)N1CCCC1C1CCN(Cc2ccccc2)CC1 (stereo unspecified),21.3
21,CCN(CC1CCCO1)C(=O)Nc1cccc(N2CCOCC2)c1 (stereo unspecified),54.4
22,CC(C)N(C)CC(=O)Nc1nccn1Cc1ccccc1Cl,-11.9

row,Structure (SMILES),INHIBITION [%]
1,O=C(Nc1ccccc1-c1ccccc1)N1C[C@@H]2CNC[C@]2(C(=O)O)C1,55.4
2,Cc1occc1C(=O)N1CCC2(CCN(Cc3nccs3)C2)CC1,1.81
3,Clc1ccc(CN2CCCC(Cn3cncn3)C2)c2ncccc12 (stereo unspecified),35.1
4,CNc1ccnc(NCC(=O)Nc2cc(C)ccc2OC)n1,53
5,O=C(NCC1CC1)[C@H]1C[C@H]2OCC[C@H]2N(Cc2ccoc2)C1,35.3
6,O=C(c1cc(-n2cccn2)ccc1Cl)N1CCCC(N2CCCC2)C1 (stereo unspecified),14.6
7,CCN(Cc1ccc2cccc(O)c2n1)CC1CCCO1 (stereo unspecified),-13.5
8,Cc1ccc(CN(CCN(C)C)Cc2ccnn2C2CCCCO2)o1 (stereo unspecified),15.5
9,O=C(Nc1cccc(N2CCOCC2)c1)N[C@H](CO)c1ccccc1,51.8
10,CCN1CCC(CC(=O)NCCc2nc(C)cc(C)n2)CC1,-26.1
11,COCCc1noc(CN2CCCC2c2noc(C(C)C)n2)n1 (stereo unspecified),21.8
12,O=C(CCC(=O)Nc1nnc(C2CCCCC2)s1)NCC1CCCO1 (stereo unspecified),18.4
13,Cc1ccc2cc(CNCCCN3CCOCC3)c(=O)[nH]c2c1C,-5.71
14,Cc1cnn(CC2CCCCN2C(=O)Cc2ccc(C#N)cc2)c1 (stereo unspecified),2.97
15,CC1=Nc2c(c(=O)[nH]n2C(C)C)C(c2ccsc2)S1 (stereo unspecified),30
16,CCc1nc(CN2CCCN(C(=O)C(CC)OC)CC2)cs1 (stereo unspecified),-4.94
17,Cc1nn(C2CCS(=O)(=O)C2)c(O)c1Cc1cccc(Cl)c1 (stereo unspecified),28.5
18,O=C(NCCNc1ccc(C(F)(F)F)cn1)c1cc(Cl)ccc1F,37.3
19,CC(C)NC(=O)N1CCC2(COCc3cnc(N4CCOCC4)nc32)C1 (stereo unspecified),-18.4
20,O=C(CCOCc1ccccc1)NS(=O)(=O)N1CCOc2ccccc21,-13.6
21,COCCC1(CNC(=O)Nc2ccc(-n3nccn3)cc2)CCC1,-23.3
22,CC(Cn1cccn1)NCc1csc(COc2ccc(F)cc2)n1 (stereo unspecified),33.7

row,Structure (SMILES),INHIBITION [%]
1,COCC(=O)N1CCCC(c2noc3nc(C)cc(C(F)(F)F)c23)C1 (stereo unspecified),24.4
2,Cc1noc(C)c1S(=O)(=O)NC(=O)COc1cccc(C(C)C)c1,13.3
3,CCSc1cncc(N2CCC(C(=O)NC(C)C(C)C)CC2)n1 (stereo unspecified),-26.2
4,O=c1ccc2c(n1Cc1cccnc1)CCC(NCc1cccnc1)C2 (stereo unspecified),-2.03
5,CC(C)CC(=O)N1CC(=O)c2sc(NCCc3ccccc3)nc2C1,35.2
6,O=C(O)c1coc(COc2cccc3cnccc23)n1,-2.46
7,CCn1cc(NC(=O)C2CCN(CC(=O)NC3CCCC3)CC2)cn1,-10.6
8,CC(=O)N1N=C(c2ccncc2)OC1C(=O)N(C)CCc1ccccc1 (stereo unspecified),0.618
9,N#Cc1ccc(CN2CCc3sccc3C2)c(F)c1,4.95
10,CN(C)C(=O)CS(=O)(=O)Cc1cc(Cl)c2c(c1)OCCCO2,21.8
11,CC(C)Oc1cccc(CNC(=O)N2CCC(N3CC=CC3)C2)c1 (stereo unspecified),16.1
12,CC(C)(C)c1n[nH]c(C2CN(C(=O)CCCn3cccn3)CCO2)n1 (stereo unspecified),17
13,Cc1nn(C)c(C)c1S(=O)(=O)N1CC[C@@H]2O[C@@H](C)C[C@H]2C1,7.5
14,CC(C)CN(CC(F)(F)F)S(=O)(=O)c1cc(C(N)=O)n(C)c1,-36.4
15,O=C1CCC(C(=O)NCc2nncn2-c2ccccc2)CN1 (stereo unspecified),51
16,COc1ccc2cc(C3CN(C(=O)CN4CCCC4)CCO3)ccc2c1 (stereo unspecified),64.7
17,CC(c1ccncc1)N(CCN(C)C)C(=O)Nc1ccc(Cl)c(Cl)c1 (stereo unspecified),-32.1
18,O=C1COC2(CCN(C(=O)C3CC=CC3)CC2)CN1Cc1cccnc1,-3.24
19,O=S1(=O)NCC2(CCN(Cc3ccc(Cl)s3)C2)Oc2ncccc21 (stereo unspecified),30
20,COCCN1CCC(CNC(=O)C2(c3ccc(F)cc3)CCC2)CC1,8.64
21,COc1ncccc1NC(=O)NC1CCCN(c2ncccn2)C1 (stereo unspecified),-19.9
22,CCC(CCNCc1cnc(C2CCC2)s1)N1CCCC1=O (stereo unspecified),53.4

row,Structure (SMILES),INHIBITION [%]
1,CC(C)n1c(=O)[nH]c2cn(-c3ccccc3)c(=O)n21,6.32
2,Cc1occc1C(=O)N1CCC2(CCN(Cc3ccccn3)C2=O)C1 (stereo unspecified),65.7
3,Cc1nc(CN2C(=O)COC3(CCN(Cc4nccs4)CC3)C2C)cs1 (stereo unspecified),15.1
4,Cc1cc(C(F)(F)F)nc(CCNc2nc(C)nc3c2cnn3C)n1,15.3
5,Nc1cc(-c2cccc3c2CCNC3)ncn1,28.7
6,Cc1nc(C2CCCN(C(=O)c3ccc(OCC4CC4)nc3)C2)no1 (stereo unspecified),8.64
7,O=S1(=O)NCC2(CCN(c3ncccn3)CC2)COc2ccccc21,-21.2
8,Cc1cc(C)nc(Nc2cc(C)nc(C3CCN(C(C)C)C3)n2)n1 (stereo unspecified),11.685
9,Cc1nc(N)ncc1C(=O)N1CCCC(CCc2ccc(F)cc2)C1 (stereo unspecified),90.3
10,Cn1ccnc1CN1CCC2(CCCN2c2ncccn2)CC1,21.7
11,Cc1noc(C)c1CN1Cc2cn(C)nc2C(COCC2CC2)C1 (stereo unspecified),48.6
12,O=c1c2cn[nH]c2nc(SCCN2CCCC2)n1-c1ccccc1,17.7
13,CC(NC(=O)Cc1ccccc1F)C(=O)N1CCS(=O)(=O)CC1 (stereo unspecified),49.4
14,COC(=O)C(C)(C)NC(=O)C1CC(=O)N(CC2CC2)C1 (stereo unspecified),25.1
15,O=C(c1c[nH]cn1)N1CCC(F)(F)C2(CCN(c3cnccn3)C2)C1 (stereo unspecified),52.3
16,Cc1ccc(OCCC(=O)NC2CCc3nccn3C2)cc1 (stereo unspecified),22.1
17,CN(c1ncc(C(=O)NCc2ccccc2)c(N)n1)C1CCCCC1,63.6
18,CCCc1nc(C)c(CNc2nc(C)nc3onc(C)c23)s1,81.4
19,CC1(C)CC(n2cc3nc(N4CCCC4)[nH]cc-3c2=O)CC(C)(C)N1,64.8
20,CCCOc1ccccc1CCCNc1ncnc2oc(C)nc12,83.5
21,O=C1OCCN1CCN1CCCN(Cc2ccccc2F)CC1,15.1
22,Cc1ccc(CN2CCOC3(COCCN(C(C)C)C3)C2)o1 (stereo unspecified),43

row,Structure (SMILES),INHIBITION [%]
1,CC(C)Nc1nc(N2CCCC2)nc2c1CN(S(C)(=O)=O)CC2,-29
2,Cn1cc(-c2ncc3c(c2C(=O)O)CCN(Cc2ccccn2)C3)cn1,29.4
3,Cc1nc(CN)cc(NCc2ccccc2-n2cncn2)n1,33.7
4,CNC(=O)C1(c2cnccn2)CCCN1C(=O)c1ccccc1 (stereo unspecified),35.2
5,COc1ccc(CN2C[C@@H]3COC[C@@H](N4CCN(C)CC4)[C@@H]3C2)cc1,68.4
6,Cc1cccc(Sc2nccn(C)c2=O)c1,20.3
7,CCNC(=O)N(C)C1CCCc2nc(C)sc21 (stereo unspecified),64.9
8,CN(c1ccc(CNC(=O)c2ccc(O)nc2)cc1)C1CCCCC1,67.8
9,O=C1COC2(CCN(c3ncccn3)CC2)CN1c1ccsc1,26.5
10,CC(C)c1cc(C(=O)N2CCOC3(CCNCC3)C2)no1,28.2
11,CC(C)Oc1ncc(C(=O)N2CCC(N(C)C)CC2)cc1Cl,26.6
12,CN1CCN(c2ncnc3c2CCN(S(=O)(=O)C2CC2)CC3)CC1,29.4
13,COCCN1CCN(Cc2ccc(OCc3nccn3C)cc2)CC1,-3.7
14,OC(CN1CCN(Cc2cccc(F)c2)CC1)C1CC1 (stereo unspecified),-16.5
15,Cc1ccc(CN2Cc3nccn3CC(Cn3cccn3)C2)s1 (stereo unspecified),45.7
16,Cc1nc(CN2CCO[C@@H]3CN(C(=O)NC(C)C)CC[C@@H]3C2)cs1,36.4
17,Cc1ccoc1C(=O)N1CCO[C@H]2[C@H](OCC3CCOCC3)CC[C@@H]21,-0.182
18,CCc1nc(N2CCOCC2)ncc1C(=O)NC(c1cccs1)C(C)C (stereo unspecified),29.5
